High-throughput results from PubChem.
HT1080-NT tox: kills 2HG-producing HT-1080-NT fibrosarcoma cells; HT-1080-NT fibrosarcoma viability, CellTiter-Glo ATP luminescence, 48 h; Potency, µM (series often up to 46.1 µM), usual class: cytotoxic; hit rate 1.6% among 360,000;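 further: NT is the 2HG producing partner of a matched IDH1 knockdown line; nearly all actives have a fitted effect of over 55% in size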
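HT-1080-NT; 750 cells/well; 5% FBS RPMI; 48 h compound, 37 degrees C; CellTiter-Glo luminescence; curve fitting and curve-class assignment.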
IL1B secr inh: blocks inflammasome-driven IL-1 beta release; hit rate 4.7% among 360,000; AID 743279; THP-1 LPS/ATP IL-1B secretion, AlphaLISA, 16 h; hits give low values; activity change, % at 57.5 µM; in the data active means activity change below about -50%; inconclusive means mostly about -30% to -49%
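THP-1 cells pretreated 1 hr with compounds (up to 57.5 uM final), then stimulated with LPS (250 ng/mL final) plus ATP (1.25 mM final); secreted IL-1B measured by AlphaLISA after 16 hr, decreased signal indicating inhibition.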
HT1080 IDH1KD tx: toxicity to HT-1080 IDH1 knockdown cells (counter line); HT-1080 IDH1 knockdown viability, ATP luminescence, 48 h; Potency, µM (highest dose often 46.1 µM), hits mostly cytotoxic; hit rate 2% among 360,000
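HT-1080-IDH1KD cells (IDH1 knocked down), 750/well in RPMI with 5% FBS, treated with compound 48 h at 37 degrees C. Viability by CellTiter-Glo luminescence, normalised to DMSO and no-cell wells; concentration-response curves classed.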
DT40 TDP1 no CPT: qHTS for Inhibitors of human tyrosyl-DNA phosphodiesterase 1 (TDP1): qHTS in cells in absence of CPT. DT40 Tdp1-/- hTDP1 cells, no CPT, ATP luminescence, 48 h. Potency, µM (top dose mostly 46.2 µM), actives largely listed as inhibitors. hit rate 15% among 420,000. AID 686978, 2013; further: nearly all actives have a fitted effect of over 55% in size
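A cellular qHTS used chicken DT40 cells lacking endogenous Tdp1 but carrying stably transfected human TDP1. Compounds were applied without camptothecin, and cell growth kinetics were judged by ATP-dependent luminescence after ≥48 hr.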
ALOX12 inh: ALOX12 (human) lipoxygenase inhibition; Potency, µM (titrated, usually from 108 µM), most hits filed as inhibitors; hit rate 1.1% among 580,000; purified 12hLO, xylenol orange hydroperoxide absorbance
Target sequence (P18054 whole entry, looked up): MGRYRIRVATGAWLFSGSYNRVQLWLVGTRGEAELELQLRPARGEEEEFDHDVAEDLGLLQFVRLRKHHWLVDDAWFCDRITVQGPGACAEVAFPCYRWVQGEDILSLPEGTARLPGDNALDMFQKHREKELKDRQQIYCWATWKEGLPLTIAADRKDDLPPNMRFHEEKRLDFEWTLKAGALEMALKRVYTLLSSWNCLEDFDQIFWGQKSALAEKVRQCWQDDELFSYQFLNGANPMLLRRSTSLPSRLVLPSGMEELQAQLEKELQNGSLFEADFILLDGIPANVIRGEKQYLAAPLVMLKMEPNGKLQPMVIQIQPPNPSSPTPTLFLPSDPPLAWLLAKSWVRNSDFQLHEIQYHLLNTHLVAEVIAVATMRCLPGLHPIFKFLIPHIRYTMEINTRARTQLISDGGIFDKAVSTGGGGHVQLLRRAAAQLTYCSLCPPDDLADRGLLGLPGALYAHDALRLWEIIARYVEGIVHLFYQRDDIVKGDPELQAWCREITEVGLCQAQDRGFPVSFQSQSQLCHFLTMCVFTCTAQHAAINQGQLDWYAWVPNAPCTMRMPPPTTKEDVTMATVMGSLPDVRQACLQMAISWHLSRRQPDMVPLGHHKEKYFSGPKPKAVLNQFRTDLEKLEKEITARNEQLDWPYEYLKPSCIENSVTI
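Hydroperoxide product was detected by ferrous iron/xylenol orange as the 573 to 405 nm absorbance ratio. Arachidonic acid at 40 uM (final) was turned over for 30 min at room temperature by 150 nM human 12hLO, pH 7.0 Hepes buffer, after 15 min compound preincubation.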
TDP1 cell CPT: growth inhibition of DT40 Tdp1-/-;hTDP1 cells with camptothecin (screen for TDP1 inhibitors). hit rate 12% among 420,000. Potency, µM (highest dose often 46.2 µM), hits mostly inhibitors. chicken DT40 Tdp1-/-;hTDP1 cells + 20 nM CPT, ATP luminescence, 48 h; further: nearly all actives have a fitted effect of over 55% in size
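Chicken DT40 Tdp1-/- cells stably complemented with human TDP1 were seeded at 400 cells/well in medium containing 20 nM camptothecin, exposed to pin-transferred compounds, and grown at 37 °C for at least 48 hr. Viability was read as ATP luminescence.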
Numbers stand for hits; n = inactive; u = inconclusive; x = not tested or not shown; [ ] = dose if it differs, or a comment. The full list was thinned out, with hits kept by preference. Unless noted, the call rests on the fitted dose curve; in most records, active means well fitted curve in the direction sought with a large enough effect; inconclusive means small, poorly fitted or top-dose-only effect, or another doubt; inactive means no such curve, though single readings can be large; an effect the other way counts as inactive or inconclusive.

SMILES	HT1080-NT tox	IL1B secr inh	HT1080 IDH1KD tx	DT40 TDP1 no CPT	ALOX12 inh	TDP1 cell CPT
COc1ccc(N(CC(=O)NCc2ccc(C)cc2)S(=O)(=O)c2ccccc2[N+](=O)[O-])c(OC)c1	n	u	n	23µM	n	u
COC(=O)c1cc(=O)n(-c2ccccc2)c(=Nc2ccccc2)s1	u	-58	u	23µM	n	u
COc1ccc(S(=O)(=O)Nc2cc(Cl)ccc2OC)cc1	6.5µM	n	u	2.3µM	n	2.3µM
CC(=O)NCCc1nc2ccccc2n1CCOc1ccccc1C	n	n	n	u	n	u
CCc1ccc2c(c1)cc(CN(C(=S)Nc1cccc(C)c1)C1CC1)c1nnnn12	n	n	n	u	n	u
NC(=O)c1ccccc1NC(=O)C(c1ccccc1)c1ccccc1	n	n	n	29µM	n	u
CC(C)CCNc1ncnc2c1cnn2Cc1ccccc1Cl	n	n	n	u	n	29.1µM
Cc1ccc(NC2(c3nnnn3-c3c(C)cccc3C)CCCCC2)cc1	n	n	n	23µM	n	u
COc1cc(/C=C2\S/C(=N/S(=O)(=O)c3ccc(C)cc3)NC2=O)c([N+](=O)[O-])cc1OC	n	n	n	n	u	n
N#Cc1c(N)nc(N)nc1Nc1ccc(Br)cc1	n	n	n	14.6µM	n	u
Cc1ccc(Cn2c(SCC(=O)N(C)C3CCS(=O)(=O)C3)nc3ccccc3c2=O)cc1 (stereo not drawn)	n	-55	n	u	n	n
O=C(O)C1=NOC2CN([S+](=O)([O-])c3cccs3)CC12 (stereo not drawn)	x	x	x	x	n[6.33 µM]	x
Oc1cc(-c2ccccc2)c2ccccc2c1	u	-113	u	u	u	18µM
CCc1c(C)sc2nc(C(C)C)nc(SCC(=O)N3CCc4ccccc4C3)c12	n	-66.8	n	20.6µM	n	u
COC(=O)CCCn1c(C)cc(C(=O)CCl)c1C	21µM	-93	u	10µM	n	6.5µM
O=C1CCc2cc(S(=O)(=O)NCCC(=O)N3CCN(c4cccc(Cl)c4)CC3)ccc2N1	u	n	u	10µM	n	26µM
O=C(CN(Cc1ccccc1)S(=O)(=O)c1ccccc1)N/N=C/c1ccccc1[N+](=O)[O-]	u	u	n	20.6µM	n	u
Cc1ccc(C(=O)N2CCC[C@H]2c2nc(-c3ccccc3)no2)c(C)c1	x	x	x	x	n	x
Cc1cccc(C)c1NC(=O)C(c1ccc(-c2ccccc2)cc1)n1c(=O)c(-c2ccco2)nc2ccccc21 (stereo not drawn)	n	n	n	u	12.6µM	u
Cc1onc(-c2c(F)cccc2Cl)c1C(=O)N1CCc2ccccc21	n	n	n	u	n	u
COc1ccc2[nH]c3c(c2c1)CCNC31CCN(C(=O)c2c(C)noc2C)CC1	x	x	x	x	n	x
CCn1c(C)nc2cc(S(N)(=O)=O)ccc21	n	n	n	23µM	n	u
CCC1CN(C(=O)N2CCC(C(=O)NCCCc3ccccc3)CC2)c2cc(C)ccc2O1 (stereo not drawn)	x	x	x	13µM	n	u
COc1cc2c(cc1OC)C(c1oc(-c3ccc(-c4cc(Cl)ccc4Cl)o3)cc1C)=NCC2	x	x	x	0.35µM	x	1µM
COc1ccccc1COCC(O)CNCCc1ccc(C(F)(F)F)cc1 (stereo not drawn)	n	-77.5	n	u	u	u
SMILES	HT1080-NT tox	IL1B secr inh	HT1080 IDH1KD tx	DT40 TDP1 no CPT	ALOX12 inh	TDP1 cell CPT
C[C@H](CO)N1C[C@H](C)[C@@H](CN(C)C)Oc2c(NC(=O)CCCCCC(=O)Nc3ccccc3N)cccc2C1=O	n	n	n	u	n	18.4µM
CCOC(=O)c1c(C)[nH]c(C)c1C(=O)COC(=O)c1ccc(OC)cc1	n	n	n	n	n	n
Cc1nnc(SC(C)C(=O)NC2CCCc3ccccc32)n1-c1ccccc1 (stereo not drawn)	n	n	n	n	n	n
CCc1cccc(NC(=O)CC2(C(=O)O)CCCCC2)c1	x	x	x	x	n	x
CCc1ccc(OCCCCn2c(CCNC(=O)C3CCCCC3)nc3ccccc32)cc1	x	x	x	10µM	x	7.08µM
COc1ccc(C(=O)c2sc(NC(C)C)nc2N)cc1OC	u	-109	n[9.24 µM]	23µM	n	u
Cc1cccc(CN2CCc3c(OCC(=O)N4CCCc5ccccc54)cccc3C2=O)c1	u	u	u	5.8µM	n	4.61µM
CCOc1ccccc1N(CC(=O)Nc1cccc(OC)c1)S(=O)(=O)c1ccccc1	n	n	n	u	n	29µM
N#Cc1cccnc1NCCNC(=O)Nc1ccccn1	x	x	x	x	n	x
C#Cc1cccc(NC(=O)Cc2cccc(OC)c2)c1	x	x	x	x	n	x
CCCc1nnc(NC(=O)CCS(=O)(=O)c2ccccc2)s1	n	-58	n	5.2µM	n	2.3µM
CC(C)N(C(=O)[C@H]1C[C@H](CC(=O)NCCCN(C)C)C(=O)N2CCc3c([nH]c4ccc(Cl)cc34)[C@]12C)C(C)C	n	n	u	15µM	n	u
Cc1nn(CC(=O)N2CCCCCC2)c(C)c1S(=O)(=O)NC(C)(C)C	x	x	x	x	n	x
Cc1cccc(N2CCN(C(C(=O)NCc3ccccc3)c3ccc(F)cc3)CC2)c1C (stereo not drawn)	u	n	u	21µM	n	23µM
Cc1ccc(NC(=O)Cn2c(N3CCCCC3)nc(C)c(C)c2=O)cc1	x	x	x	x	n	x
O=C(Nc1ccc(Cl)c(-c2nc3cnccc3o2)c1)c1cc2ccccc2o1	x	x	x	x	n	x
CC(C)COc1cccc(C(=O)Nc2ccc(S(=O)(=O)N3CCOCC3)cc2)c1	u	n	n	u	n	u
CC(C)n1nc(C(=O)NCCCC(=O)O)c2ccccc2c1=O	x	x	x	x	n	x
Cc1nc(CN2C(=O)OC3(CCN(C(=O)c4cccc(C#N)c4)CC3)C2(C)c2ccccc2)cs1 (stereo not drawn)	x	x	x	x	n	x
Cc1ccc(S(=O)(=O)N2CCN(c3ccc4nnc(-c5ccccc5)n4n3)CC2)cc1	n	n	n	u	u	u
CCNC(=O)NC(=O)C(C)Sc1nc2ccccc2o1 (stereo not drawn)	x	x	x	x	n	x
O=C(COC(=O)/C=C/c1ccccc1[N+](=O)[O-])NC1CC1	n	n	n	21µM	n	u
O=C(c1cnn(-c2ccccc2F)c1-n1cccc1)N1CCN(c2ccccc2)CC1	x	x	x	x	n	x
CCc1nnc(NC(=O)CSc2nc3ccccc3o2)s1	n	n	n	n	n	n
Cn1c(=O)[nH]c(=O)c2c1nc(N1CCNCC1)n2CCCc1ccccc1	x	x	x	x	n	x
C[C@H](O)[C@@H]1C(=O)N2CCc3c([nH]c4ccccc34)[C@@H]2C[C@@H]1N(C)C(=O)Nc1cc(Cl)cc(Cl)c1	16µM	u	u	u	n	29µM
COc1ccc(CN(C)CC2CCCN(CCc3ccc(Cl)cc3)C2)cc1OC (stereo not drawn)	29.1µM	-86.3	16.4µM	u	n	u
COc1cc(C(=O)/C=C/c2ccc(SC)cc2)ccc1O	x	x	x	x	40µM	x
